An excerpt weighted towards active compounds, which were near 7% of everything screened.
PI5P4K alpha inh = qHTS for Inhibitors of phosphatidylinositol 5-phosphate 4-kinase (PI5P4K). Phosphatidylinositol 5-phosphate 4-kinase type-2 alpha (Homo sapiens), P48426. PI5P4Kalpha enzyme, ADP-Glo luminescence, 60 min; hits give low values. max response, %. 1.2% of 330,000 active; active = max response of -50% or lower; inconclusive = between -30% and -50%; inactive = -30% or higher; note: value at the top dose of about 77 µM
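qHTS, 1536-well: enzyme/substrate mix, compound by pin tool, 5 microM ATP final; RT 60 min; ADP-Glo reagents 1 (45 min) then 2 (30 min); luminescence.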
PLK1 PBD block = qHTS for Inhibitors of PLK1-PDB (polo-like kinase 1 - polo-box domain): Primary Screen; Plk1 PBD binding of FITC phosphopeptide, fluorescence polarization; Serine/threonine-protein kinase PLK1 (Homo sapiens), P53350; Potency, µM, hits mostly inhibitors; 2.8% of 360,000 active; note: series mostly up to about 57 µM; nearly all actives have a fitted effect of over 65% in size
JMJD2A Tudor = qHTS Assay for Inhibitors of JMJD2A-Tudor Domain | AID 504339, 2011 | Potency, µM (series often up to 114 µM), usual class: inhibitors | AlphaScreen JMJD2A-Tudor / H3K4me3 peptide binding | Lysine-specific demethylase 4A (Homo sapiens), O75164 | 4.4% of 390,000 active; note: nearly all actives have a fitted effect of over 50% in size
HP1b binding inh = HTS for Inhibitors of HP1-beta Chromodomain Interactions with Methylated Histone Tails. AlphaScreen HP1-beta / biotin-H3K9me3 peptide binding. Chromobox protein homolog 1 (Homo sapiens), P83916. Potency, µM (top dose mostly 114 µM), hits mostly inhibitors. 0.56% of 390,000 active; note: nearly all actives have a fitted effect of over 70% in size
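Compound inhibition of the preformed complex between 50 nM HP1-beta and 50 nM biotinylated H3K9me3 peptide was read by AlphaScreen. Buffer was PBS pH 7.4 with 0.01% Tween-20. Incubations ran 30 min at room temperature, with 10 ug/mL donor/acceptor beads.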
GCN5L2 inh = qHTS Assay for Inhibitors of GCN5L2. Histone acetyltransferase KAT2A (Homo sapiens), Q92830. GCN5L2 HAT assay, ThioGlo1 CoA-SH fluorescence. Potency, µM (highest dose often 58.9 µM), actives largely listed as inhibitors. 0.21% of 390,000 active. AID 504327, 2011
Target sequence (Q92830 whole entry, looked up): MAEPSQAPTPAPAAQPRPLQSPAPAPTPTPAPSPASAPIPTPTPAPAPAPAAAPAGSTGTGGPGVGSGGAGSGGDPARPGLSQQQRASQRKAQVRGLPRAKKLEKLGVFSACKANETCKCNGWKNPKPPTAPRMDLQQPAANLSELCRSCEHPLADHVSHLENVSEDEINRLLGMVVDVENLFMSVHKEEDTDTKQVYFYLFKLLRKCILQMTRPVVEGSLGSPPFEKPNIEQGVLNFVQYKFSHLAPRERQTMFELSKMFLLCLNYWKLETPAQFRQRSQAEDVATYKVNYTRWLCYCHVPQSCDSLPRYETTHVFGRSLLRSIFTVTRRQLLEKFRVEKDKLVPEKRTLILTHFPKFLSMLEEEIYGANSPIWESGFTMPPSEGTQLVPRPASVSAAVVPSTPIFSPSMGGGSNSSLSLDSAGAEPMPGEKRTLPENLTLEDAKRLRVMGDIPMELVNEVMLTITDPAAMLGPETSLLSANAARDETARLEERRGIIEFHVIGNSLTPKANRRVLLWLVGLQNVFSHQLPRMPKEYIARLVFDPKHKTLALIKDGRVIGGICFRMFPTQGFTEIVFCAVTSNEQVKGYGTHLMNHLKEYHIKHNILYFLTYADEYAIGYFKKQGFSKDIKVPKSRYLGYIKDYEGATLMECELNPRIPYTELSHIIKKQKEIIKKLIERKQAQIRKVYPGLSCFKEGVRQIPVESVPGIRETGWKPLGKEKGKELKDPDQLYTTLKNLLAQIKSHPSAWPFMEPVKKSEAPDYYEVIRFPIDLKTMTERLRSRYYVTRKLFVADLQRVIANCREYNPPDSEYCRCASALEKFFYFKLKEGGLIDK
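Titration-based screen in which CoA formation is detected via maleimide probe ThioGlo1 (50uM) turning fluorescent on thiol reaction; substrates H3(1-25) 75uM and acetyl-CoA 70uM, GCN5L2 20nM, 20 min incubation at room temperature.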
BAZ2B inh = qHTS Assay for Inhibitors of BAZ2B | AID 504333, 2011 | Potency, µM (highest dose often 114 µM), actives largely listed as inhibitors | 4.4% of 360,000 active | AlphaScreen BAZ2B-H3K14Ac peptide displacement | Bromodomain adjacent to zinc finger domain protein 2B (Homo sapiens), Q9UIF8; note: nearly all actives have a fitted effect of over 60% in size
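BAZ2B (50 nM) with biotin-H3(5-23)K14Ac peptide (50 nM) in PBS pH 7.4, 0.01% Tween-20, preformed 30 min, then compound 30 min at room temperature; top concentration 110uM. AlphaScreen streptavidin donor/nickel chelate acceptor beads (10 ug/mL final), 20 min dark, signal read.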
Each line names hits and unclear results; the compound was inactive in the other large screens. Unless noted, calls come from the whole dose curve; as a rule, active = well fitted curve in the direction sought with a large enough effect; inconclusive = small, poorly fitted or top-dose-only effect, or another doubt; inactive = no such curve, though single readings can be large; an effect the other way counts as inactive or inconclusive.

Cc1nc2ccccc2n1CC(=O)OCC(=O)N1CCC(C)CC1	none (no result: BAZ2B inh)
C=CCn1cccc(C(=O)Nc2cc(OC)cc(OC)c2)c1=O	none
Clc1ccc(NCc2cccnc2)cc1	none
O=C(O)COc1ccccc1C=NNC(=O)c1ccc(NS(=O)(=O)c2cccs2)cc1	PI5P4K alpha inh -57.4, JMJD2A Tudor inconclusive (no result: BAZ2B inh)
O=C(N/N=C/c1ccoc1)c1ccccc1	PI5P4K alpha inh inconclusive, BAZ2B inh 56.2µM
CCOC(=O)c1c(O)c(O)c(C(=O)OCC)n1-c1ccccc1	JMJD2A Tudor 35.5µM
CC1=C(C(=O)OCc2ccccc2)C(c2ccccc2OS(=O)(=O)c2ccccc2[N+](=O)[O-])NC(=O)N1CCCC(=O)O (configuration not stated)	PI5P4K alpha inh -99, JMJD2A Tudor inconclusive (no result: GCN5L2 inh, BAZ2B inh)
CCOc1cc(/C=C\c2nc(O)c([N+](=O)[O-])c(=O)[nH]2)ccc1OC(C)CC (configuration not stated)	PI5P4K alpha inh inconclusive
O=[N+]([O-])c1cc(C(F)(F)F)cc([N+](=O)[O-])c1NCCCNc1ccc([N+](=O)[O-])c2cccnc12	JMJD2A Tudor inconclusive
C/C(=N\NC(=S)Nc1ccc(F)cc1)C1CC1	JMJD2A Tudor 28µM (no result: PI5P4K alpha inh)
Clc1nc(Cl)nc(N(c2ccccc2)c2ccccc2)n1	JMJD2A Tudor 25µM, BAZ2B inh 79µM
Cc1cc2nc(-c3ccccc3)c(Cc3ccccc3)n2c(C)c1Br	none (no result: JMJD2A Tudor, HP1b binding inh, GCN5L2 inh, BAZ2B inh)
Cc1ccc(C)c(-c2nnc(NC(=O)COc3ccccc3)o2)c1	none
O=C(NCC(=O)N1CCN(Cc2ccccc2)CC1)c1ccccc1Cl	none (no result: JMJD2A Tudor, HP1b binding inh, GCN5L2 inh, BAZ2B inh)
CCOc1ccc(CN(CCc2ccc3c(c2)OCO3)Cc2cc(OC)cc(OC)c2)cc1	JMJD2A Tudor 3.98µM, HP1b binding inh inconclusive, BAZ2B inh inconclusive (no result: PI5P4K alpha inh, PLK1 PBD block)
CCC(=C(CC)c1ccc(O)cc1)c1ccc(O)cc1	none (no result: PI5P4K alpha inh, PLK1 PBD block, JMJD2A Tudor, HP1b binding inh, BAZ2B inh)
O=C(CN1CCN(c2ccc(F)cc2)CC1)Nc1ccccc1Br	none
COc1cc(CN2CCSCC2)c([N+](=O)[O-])cc1OC	JMJD2A Tudor 2.2µM, HP1b binding inh inconclusive, BAZ2B inh inconclusive
COC(=O)/C(C#N)=C/c1c(N2CCN(c3ccc(OC)cc3)CC2)nc2c(C)cccn2c1=O	JMJD2A Tudor 11.2µM, HP1b binding inh inconclusive, BAZ2B inh inconclusive
COCCn1c(C)cc(C(=O)COC(=O)/C=C/c2c(C)nn(C3CCS(=O)(=O)C3)c2Cl)c1C (configuration not stated)	none
COc1ccc(CCNC(=O)c2ccc3nc(-c4ccco4)c(-c4ccco4)nc3c2)cc1OC	PI5P4K alpha inh -55, PLK1 PBD block 27µM, JMJD2A Tudor inconclusive, HP1b binding inh inconclusive, GCN5L2 inh inconclusive, BAZ2B inh 50µM
CC(=O)N1CCC2(CC1)CCN(c1ccccn1)CC2	none (no result: PI5P4K alpha inh, PLK1 PBD block, JMJD2A Tudor, HP1b binding inh, BAZ2B inh)
CCOc1ccc(N/C(C)=C/C(=O)c2ccc(C)o2)cc1	BAZ2B inh inconclusive
CCCCNC(=O)C1c2ccccc2Oc2ccccc21	none
CC(C)(C)NC(=S)N/N=C/c1cc(Br)c(O)c(Br)c1	PI5P4K alpha inh -91, PLK1 PBD block inconclusive, JMJD2A Tudor inconclusive
Cn1ncc(S(=O)(=O)Cc2ccccc2)c(Cl)c1=O	PLK1 PBD block 3.36µM, GCN5L2 inh inconclusive, BAZ2B inh inconclusive
COc1cc(/C=C2/S/C(=N/S(=O)(=O)c3ccccc3)NC2=O)c([N+](=O)[O-])cc1OC	PI5P4K alpha inh inconclusive, PLK1 PBD block 27µM, BAZ2B inh 71µM
O=C(Oc1ccc(C(=S)N2CCOCC2)cc1)c1ccccc1F	PLK1 PBD block 21µM
O=C(CNC(=O)c1ccccc1)OC(C(=O)Nc1ccc2c(c1)OCO2)c1ccccc1 (configuration not stated)	none (no result: PI5P4K alpha inh, PLK1 PBD block, HP1b binding inh, GCN5L2 inh, BAZ2B inh)
CC(C)C[C@H](N)c1nnc(S(=O)(=O)Cc2cccc(F)c2)o1	PLK1 PBD block inconclusive, BAZ2B inh inconclusive (no result: PI5P4K alpha inh)
COc1ccc(CNCCc2ccc(Cl)cc2)cc1OCc1ccccc1	JMJD2A Tudor 40µM, HP1b binding inh inconclusive, BAZ2B inh 56µM
O=C(CNC1CCCCCC1)c1cccs1	PLK1 PBD block 30µM, JMJD2A Tudor inconclusive, HP1b binding inh inconclusive
CCOC(=O)c1sc(=S)n(-c2ccccc2)c1C	none
CC(=O)NC12CC3CC(C1)CC(C(=O)Oc1ccc(N(C)S(=O)(=O)c4cc(C)ccc4C)cc1)(C3)C2	none
COc1ccc(S(=O)(=O)N2CCOC2CNC(=O)C(=O)NCc2cccnc2)cc1C (configuration not stated)	none
COc1cc(CNCc2ccccn2)ccc1OCc1ccc(Cl)cc1Cl	JMJD2A Tudor inconclusive, BAZ2B inh inconclusive
Cc1csc(NC(=O)C2CSC3(C)CCC(=O)N23)n1 (configuration not stated)	none
O=C(O)c1c(-c2ccccc2)oc2ccc(OCc3c(F)cccc3Cl)cc12	JMJD2A Tudor inconclusive (no result: PI5P4K alpha inh, PLK1 PBD block)
Oc1ccc(NCc2ccc(OCc3ccccc3Cl)cc2)cc1	JMJD2A Tudor 50µM, HP1b binding inh inconclusive, BAZ2B inh inconclusive (no result: PI5P4K alpha inh, PLK1 PBD block)
CC1(C(=O)NS(=O)(=O)c2cccc(C#N)c2)CCN1C(=O)Cc1ccccc1Cl (configuration not stated)	none (no result: JMJD2A Tudor, HP1b binding inh, GCN5L2 inh, BAZ2B inh)
O=C(Oc1ccc(C(=S)N2CCOCC2)cc1)c1ccccc1[N+](=O)[O-]	none
CC1=CC2=NC(=O)/C(=C\c3cc(C)n(-c4ccccc4F)c3C)C(=N)N2O1	none
COc1cc(-c2noc(-c3ccccc3C(=O)NCc3ccco3)n2)cc(OC)c1OC	none
O=C1NC(=O)C2(N1)c1ccccc1-c1ccccc12	none (no result: GCN5L2 inh, BAZ2B inh)
COc1cc(OC)cc(-c2ncc3ccccn23)c1	JMJD2A Tudor 2.82µM, HP1b binding inh inconclusive, BAZ2B inh 31.6µM
Cc1ccc(-n2c(N)c(C(=O)N3CCOCC3)sc2=S)cc1	PLK1 PBD block 15µM, JMJD2A Tudor inconclusive, GCN5L2 inh inconclusive (no result: PI5P4K alpha inh)
CCOC(=O)C1CCN(C(=O)C2CCN(S(=O)(=O)c3cc(Cl)ccc3OCC)CC2)CC1	none
CC(C)C(=O)NC(=S)Nc1nnn(C)n1	JMJD2A Tudor 1.1µM, HP1b binding inh inconclusive, BAZ2B inh 56µM
N[C@@H](Cc1c[nH]c2ccccc12)C(=O)O	BAZ2B inh 50µM (no result: PI5P4K alpha inh, PLK1 PBD block, JMJD2A Tudor, HP1b binding inh)
Fc1ccc(OCCOCCN2CCCC2)cc1	JMJD2A Tudor 6.3µM, HP1b binding inh inconclusive (no result: GCN5L2 inh, BAZ2B inh)
Cc1cc(-c2n[nH]c(=S)n2/N=C/c2ccc(Cl)c([N+](=O)[O-])c2)n[nH]1	PLK1 PBD block inconclusive, JMJD2A Tudor 39.8µM, BAZ2B inh inconclusive
